The panel holds about 79,000 compounds, 15% with a hit somewhere; the sample as a whole holds those more often. Rule as the data show it: active = growth inhibition above about 70%; inactive = the rest.
Key:
[1] = NCI Yeast Anticancer Drug Screen. Data for the rad50 strain (AID 155);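 also: 0% = growth of vehicle-only cultures of the same strain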; details: S. cerevisiae rad50 strain growth inhibition; at 50.0 µM; active compounds read high
How it was run: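 A DNA repair-deficient yeast mutant serves as the test organism; compound-induced growth inhibition is calculated against vehicle-treated cells.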

[2] = NCI Yeast Anticancer Drug Screen. Data for the mec2-1 strain (AID 157); details: S. cerevisiae mec2-1 strain, at 50.0 µM, active compounds read high
How it was run: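 Readout is yeast growth inhibition, normalised to vehicle-treated controls, in the mec2-1 strain exposed to compound.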

[3] = NCI Yeast Anticancer Drug Screen. Data for the sgs1 mgt1 strain (AID 161);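 also: 0% = growth of cultures given vehicle only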; details: S. cerevisiae sgs1 mgt1 strain, at 50.0 µM, active compounds read high
How it was run: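 Percent growth inhibition was derived by comparing compound-exposed mutant yeast with vehicle-exposed cultures. The strain carries alterations in DNA damage repair.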

[4] = NCI Yeast Anticancer Drug Screen. Data for the cln2 rad14 strain (AID 165);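 also: 0% = growth equal to vehicle treated cultures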; details: S. cerevisiae cln2 rad14 strain, at 50.0 µM, active compounds read high
How it was run: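 Relative to vehicle controls, growth inhibition of compound-treated cln2 rad14 yeast was recorded.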

[5] = NCI Yeast Anticancer Drug Screen. Data for the bub3 strain (AID 167); details: S. cerevisiae bub3 mutant strain, at 50.0 µM, active compounds read high
How it was run: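 Inhibition values come from growth of compound-treated mutant yeast normalised to vehicle-treated controls.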

[6] = NCI Yeast Anticancer Drug Screen. Data for the mlh1 rad18 strain (AID 175); details: S. cerevisiae mlh1 rad18 strain growth inhibition; at 50.0 µM; active compounds read high
How it was run: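 Test agents were incubated with a yeast strain of defined genotype (DNA damage repair defect). Inhibition of growth was derived by comparison with vehicle-exposed cultures.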

Measured: growth inhibition

CCCCC1(O)CC2CC1C(C)C2(C)C (stereo unspecified)
inactive: [1] 0.3% | [2] 7.75% | [3] -3.45% | [4] 22.1% | [5] 16.4% | [6] 2.5%

CCOc1c[n+](C)c(/C=C/c2ccccc2)s1
inactive: [1] 3.15% | [2] -11.6% | [3] -3.25% | [4] -9.3% | [5] -0.45% | [6] -20.9%

O=c1oc2ccccc2c(O)c1C(c1ccc2c(c1)OCO2)N1CCOCC1 (stereo unspecified)
inactive: [1] 23.2% | [2] 25.2% | [3] 8.5% | [4] 25.7% | [5] 1.8% | [6] 19.1%

O=C(O)c1cccc(F)c1C(=O)c1ccc2ccccc2c1
inactive: [1] -13.7% | [2] 4.15% | [3] -12.8% | [4] -15.2% | [5] -22.1% | [6] -9.7%

O=C(/C=C/c1ccc(O)c(O)c1)OC1CC(O)(C(=O)O)CC(O)C1O (stereo unspecified)
inactive: [1] 4.75% | [2] 5.9% | [3] 7.85% | [4] 11.4% | [5] -2.75% | [6] 17.7%

Cc1cccc(C)c1C1=NCCN1
inactive: [1] 3.55% | [2] -8.95% | [3] -8.95% | [4] -39.2% | [5] -16.8% | [6] 1.65%

Nc1ccc(-c2c[nH]c(=O)c([N+](=O)[O-])c2)cc1
inactive: [1] 3.5% | [2] -6.05% | [3] -1.35% | [4] -28.5% | [5] 3.5% | [6] -6.4%

CC(C)CC(CC(C)C)=NNC(N)=O
inactive: [1] 17.3% | [2] 23% | [3] 9.05% | [4] 18.9% | [5] 7% | [6] 24.4%

CC(=O)NCCCCCC(=O)O
inactive: [1] 38.9% | [2] 2.45% | [3] 11.9% | [4] 10.7% | [5] -2.65% | [6] 20.7%

N#CCN1c2ccccc2CCC1Cl (stereo unspecified)
inactive: [1] -10.9% | [2] -17.6% | [3] -5.05% | [4] -7.45% | [5] 11.2% | [6] 12.4%

CC(C)=CCC/C(C)=C/COC(=O)N(c1ccccc1)c1ccccc1
inactive: [1] 5.95% | [2] -0.1% | [3] 3.9% | [4] -47% | [5] 3.6% | [6] -1.15%

O=c1n(-c2ccc(Cl)c(Cl)c2)c(=O)n(-c2ccc(Cl)c(Cl)c2)c(=O)n1-c1ccc(Cl)c(Cl)c1
inactive: [1] 3.5% | [2] 5.25% | [3] 9.35% | [4] -44.1% | [5] -3.85% | [6] 4.3%

C[N+]1(C)C/C(=C\c2ccc(O)cc2)C(=O)/C(=C/c2ccc(O)cc2)C1
inactive: [1] -0.75% | [2] -16.3% | [3] 4.05% | [4] -6% | [5] -9.75% | [6] -14.2%

O=C1CCC2(CC1)Cc1ccccc1C2O (stereo unspecified)
inactive: [1] -8.75% | [2] -8.45% | [3] 18% | [4] 29.4% | [5] -9.35% | [6] -5.5%

O=C(Nc1ccccc1)Sc1ccc(Cl)cc1
inactive: [1] -12.2% | [2] -13.2% | [3] -22.5% | [4] -20.1% | [5] 3.15% | [6] 2.85%

CSc1ccc(NC(=O)Nc2cc(Cl)c(Cl)cc2C)cc1
inactive: [1] 4.7% | [2] 60.5% | [3] 46.8% | [4] -1.95% | [5] 35% | [6] 25.2%

CC(C)=Cc1cc(-c2cc(C=C(C)C)on2)no1
inactive: [1] 8.1% | [2] -7.05% | [3] 3.85% | [4] 1.15% | [5] -8% | [6] 4%

BrC1CC2CCCCC2CC1Br (stereo unspecified)
inactive: [1] -1.45% | [2] 22.3% | [3] 21.4% | [4] -9.75% | [5] 8.8% | [6] 9.65%

CCC(=O)NC(OCC1(CC)COC1)(C(F)(F)F)C(F)(F)F
inactive: [1] -8.6% | [2] -10.8% | [3] -37.1% | [4] 2.75% | [5] -11.5% | [6] -13.2%

COc1ccc(CCNC(=S)N/C=C\c2nc3ccccc3[nH]c2=O)cc1OC
inactive: [1] 11.1% | [2] 2.8% | [3] 6.15% | [4] 11.3% | [5] 8% | [6] 19.9%

COC(=O)C1C(=O)N(C)c2cc(C)c(C)cc2C1(C)C (stereo unspecified)
inactive: [1] 7.55% | [2] -9.4% | [3] 1.6% | [4] 5.8% | [5] 24.9% | [6] -3.9%

O=C(O)CC(CSCP(=O)(O)O)C(=O)O (stereo unspecified)
inactive: [1] 6.95% | [2] 1.55% | [3] 3.05% | [4] -7.85% | [5] 1.45% | [6] 15.7%

O=C(CC(=O)c1ccccc1)CC(Nc1ccccc1)c1ccccc1 (stereo unspecified)
inactive: [1] 58% | [2] 10% | [3] 46.1% | [4] -8.5% | [5] 7.55% | [6] 45.9%

Cc1cc(Cl)c(O)c(-c2cc(-c3ccc([N+](=O)[O-])cc3)c3c(N)[nH]c(=O)nc3n2)c1
inactive: [1] 44.1% | [2] -4.65% | [3] 35.5% | [4] 6.2% | [5] 19.6% | [6] 38%

CC(=O)CC(=O)NCCCc1ccccc1
inactive: [1] -18.8% | [2] -33.4% | [3] -21.6% | [4] 3.5% | [5] -6.9% | [6] -11.9%

CCOC(=O)CCc1nc2ccccc2[nH]1
inactive: [1] 0.6% | [2] -0.6% | [3] -0.3% | [4] 3.7% | [5] 0.5% | [6] -4.25%

N#CC(OC(=O)c1cccc(C(=O)OC(C#N)(C(F)(F)F)C(F)(F)F)c1Sc1ccccc1)(C(F)(F)F)C(F)(F)F
inactive: [1] 27% | [2] 13.8% | [3] -10.1% | [4] -7.8% | [5] 7.55% | [6] -1.3%

CCN(CC)CCCN1CCc2c([nH]c3ccccc23)C1c1cccnc1 (stereo unspecified)
inactive: [1] -4.2% | [2] -18.4% | [3] -0.3% | [4] 5.9% | [5] -18.1% | [6] -17.4%

CC1(C)COCN1COCCOCN1COCC1(C)C
inactive: [1] 10.2% | [2] -18% | [3] -1.55% | [4] 7.05% | [5] -25.9% | [6] -56.6%

CC(CCl)NC(=O)Nc1cccc2c1CCCC2 (stereo unspecified)
inactive: [1] -12.5% | [2] 0.3% | [3] -3.9% | [4] -36% | [5] -2.6% | [6] 18.8%

COC(=O)CCCCC#CCCCCC(=O)OC
inactive: [1] 3.25% | [2] 38.6% | [3] -4.65% | [4] -2.6% | [5] 12.2% | [6] 12.9%

c1ccc2c(c1)C(=NOc1nc3ccccc3c3ccccc13)c1ccccc1-2
inactive: [1] -4.85% | [2] 10.6% | [3] 8.75% | [4] 3.65% | [5] 7.95% | [6] 12%

O=c1[nH]nc(SCc2ccccc2)c(=O)n1C(c1ccccc1)c1ccccc1
inactive: [1] 26.4% | [2] 12.4% | [3] 18.6% | [4] 28.2% | [5] 8.05% | [6] 5.3%

Cc1ccc2cccnc2c1
inactive: [1] 21.9% | [2] -4.6% | [3] -0.95% | [4] 11.2% | [5] 2.85% | [6] 5%

CCCCOC(=O)NCNC(=O)OCCCC
inactive: [1] 23.2% | [2] -7.1% | [3] -2.1% | [4] -15% | [5] 1.6% | [6] 14.9%

CCC(CCC(C)C)(SCC(N)=O)C(=O)O (stereo unspecified)
inactive: [1] -4.75% | [2] -5.15% | [3] -26% | [4] -39.3% | [5] 0.2% | [6] -38%

O=C(O)C(CS)NC1CC(=O)N(Cc2ccccc2)C1=O (stereo unspecified)
inactive: [1] 1.95% | [2] 9.8% | [3] 18.6% | [4] -19.3% | [5] -1.55% | [6] -8.25%

CCCCNCCCNCCCC
inactive: [1] 4.95% | [2] -3.4% | [3] 0.65% | [4] -0.7% | [5] 25.5% | [6] 2.6%

CCC(=O)Nc1nnc(SCCCCCCCCCCSc2nnc(NC(=O)CC)s2)s1
inactive: [1] 20.6% | [2] 4.95% | [3] 17.7% | [4] 19.3% | [5] -2.5% | [6] 21.5%

CCOC(=O)C(/C(=N\NC(=O)OC)C(=O)Nc1cc(OC)ccc1OC)c1cnc2ccccc2n1 (stereo unspecified)
inactive: [1] -6.15% | [2] -2.75% | [3] -45.4% | [4] 18.8% | [5] 15.4% | [6] 0.7%

Cn1nc(-c2ccccc2)c(C(=O)/C=C/c2ccc(F)cc2)c(N2CCCCC2)c1=O
inactive: [1] 2.55% | [2] 8.55% | [3] -0.95% | [4] 28.2% | [5] 4.1% | [6] 10.2%

From PubChem BioAssay (NCI)
